Data taken from article PMC5540273 (PLoS ONE, 2017).
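Also: KINOMEscan kinase panel screen.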

The compounds below were run on MAP3K4. Conditions: concentration: 1 μM, replicates: in singlicate; n = 1.
`COc1ccc(CNC(=O)NC2CCN(c3ccnc(Nc4ccc(OC)cc4)n3)C2)cc1` (stereo not shown) [GSK1379727] was tested, and the “%Inh” value was 10%. `c1ccc(-c2cc(-c3c[nH]nc3-c3ccccn3)ccn2)cc1` [GW576604] was tested, and the “%Inh” value was 0%. With `Cn1cc(-c2ccc3c(c2)CCN3C(=O)Cc2ccccc2Cl)c2c(N)ncnc21` [GSK2608885] the “%Inh” value was 86%. In the case of `CNc1ncnc2[nH]ncc12` [SKF-18355], the “%Inh” value was 0%. For `Fc1ccc(-c2ncn(CCCN3CCOCC3)c2-c2ccccn2)cc1` [SB-211742], the “%Inh” value was 18%. In the case of `NS(=O)(=O)c1cccc(-c2ccc3ncc(N4CCOCC4)nc3c2)c1` [GSK1535721], the “%Inh” value was 0%. In the case of `COc1ccc(Nc2nccc(N3CCC(NC(=O)Nc4cc(C)ccc4C)C3)n2)cc1` (stereo not shown) [GSK1379741], the “%Inh” value was 23%. With `COCCNC(=O)c1ccc(-c2cc(C(=O)NC3CC3)cc(F)c2C)cc1` [GW868318] the “%Inh” value was 30%. `Cc1nnc(-c2ccc3ncc(-c4ccc(S(C)=O)cc4)n3c2)o1` (stereo not shown) was tested, and the “%Inh” value was 0%. `c1ccc(-c2n[nH]cc2-c2ccnc3ccccc23)nc1` [GW271431] was tested, and the “%Inh” value was 4%. In the case of `Cn1ccc2ncnc(Oc3ccc(NC(=O)Nc4ccncc4)c(Cl)c3)c21`, the “%Inh” value was 0%. For `Cc1cn2c(=O)cc(N3CCOCC3)nc2n1Cc1cccc(Cl)c1Cl` [GSK2334006], the “%Inh” value was 0%. In the case of `Fc1ccc(-c2ncn(CCCN3CCOCC3)c2-c2cccnc2)cc1` [SB-211743], the “%Inh” value was 0%. `Cc1cccc(-c2nc(Nc3ccc4ncsc4c3)c3ccccc3n2)n1` [GW867588] was tested, and the “%Inh” value was 0%. For `Cc1cccc(Cn2ccn3c(=O)cc(N4CCOCC4)nc23)c1` [GSK2297542], the “%Inh” value was 0%. With `N#Cc1c(N2CCOCC2)sc(-c2ccn[nH]2)c1-c1ccc(Cl)cc1` the “%Inh” value was 2%. For `COc1cc2c(cc1OCCN1CCN(C)CC1)ncc1c3ccc(C#N)cc3[nH]c21`, the “%Inh” value was 0%. For `CN(C1=C(c2ccccc2)C(=O)NC1=O)c1ccccc1` [SB-334860], the “%Inh” value was 10%. `O=C1NC(=O)C(N2CCc3ccccc32)=C1c1cccc(Cl)c1` [SB-408010] was tested, and the “%Inh” value was 9%. `O=c1cc(N2CCOCC2)nc2n(Cc3cccc(Cl)c3Cl)c(C3CC3)nn12` [GSK2358994] was tested, and the “%Inh” value was 19%. With `[2H]C([2H])(c1cccc(C(F)(F)F)c1C)n1ccn2c(=O)nc(N3CCOCC3)cc12` [GSK2336394] the “%Inh” value was 25%. With `CCc1nc(-c2cccc(C)c2)c(-c2ccnc(NCc3ccccc3)c2)s1` the “%Inh” value was 0%. In the case of `Cc1cccc(-c2nc(-c3ccc(S(C)(=O)=O)cc3)sc2-c2ccncc2)c1`, the “%Inh” value was 0%. `CCc1ccnc(/C=C/c2n[nH]c3cc(Sc4ccccc4C(=O)NC)ccc23)c1` was tested, and the “%Inh” value was 4%. In the case of `CSc1ccc(-c2cc3ncnc(SCC(=O)O)c3s2)cc1`, the “%Inh” value was 10%. In the case of `CC(=O)Nc1ccc(COc2ccc(Nc3ccnc4cc(-c5ccccn5)ccc34)cc2)cc1.Cl` [GW440148], the “%Inh” value was 0%. In the case of `COc1cc2ncn(-c3cc(OCc4sccc4Cl)c(C(N)=O)s3)c2cc1OC` [GSK448459], the “%Inh” value was 0%. `Fc1ccc(-c2nn3c(OCC(F)(F)F)cccc3c2-c2ccncc2)cc1` [GW514784] was tested, and the “%Inh” value was 0%. In the case of `CC(C)(C)n1cnc2c(N)ncnc21` [SKF-97359], the “%Inh” value was 0%. With `O=C(NCCNc1ccnc(Nc2ccc(F)cc2)n1)c1cc2ccccc2s1` [GSK1379874] the “%Inh” value was 0%. In the case of `COc1ccc(S(=O)(=O)NC2CCN(c3cc(C)nc(Nc4cccc(C#N)c4)n3)CC2)cc1.O=C(O)C(F)(F)F` [GSK1653539], the “%Inh” value was 24%. `Cc1ccc(C(=O)NCC(N)=O)cc1-n1c(C)cc(OCc2ccc(F)cc2F)c(Br)c1=O` was tested, and the “%Inh” value was 22%. `Cl.Oc1cccc(Nc2ccnc3cc(-c4ccncc4)ccc23)c1` [GW494601] was tested, and the “%Inh” value was 0%. In the case of `O=C(Nc1n[nH]c2cc(-c3cccc(F)c3)ccc12)C1CC1` [SB-735464], the “%Inh” value was 24%.
